Reference: PubChem BioAssay (NCATS)
Records with an inconclusive call do not appear. Values without a mark were called inactive. Active and inactive are the calls of the source. The call rests on the fitted dose curve; in most records, active means well fitted cell-killing curve with a large enough effect in the repeat runs; inconclusive means weak or mixed curves, or effect the other way; inactive means flat fitted curve, though single readings scatter.

Assay: qHTS assay for small molecule antagonists of the retinoid-related orphan receptor gamma (ROR-gamma) signaling pathway - cell viability counter screen (AID 720652);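 further: compound exposure lasted 16 hr before ATP read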
Details: RORgamma reporter cell line viability counter screen; series mostly up to 92.2 µM; activity change, negative = cytotoxicity: at the top concentration
Text: National Center for Advancing Translational Sciences [NCATS]
NIH Chemical Genomics Center [NCGC]
National Institutes of Environmental Health Sciences [NIEHS]
National Toxicology Program [NTP]
Nuclear steroid hormone receptors are involved in many biological processes including inflammatory responses, cell proliferation, and apoptosis. Environmental factors or compounds disrupting these nuclear receptor pathways and gene expression may promote susceptibility to immunotoxicants and autoimmune diseases. One important group of these expression factors are the retinoid-related orphan receptors. To assess compounds that may interfere with the retinoid-related orphan receptor gamma (ROR-gamma) transcription factor, a cell-based luciferase assay was used.
The CHO cell-based assay utilizes a TET-inducible ROR expression factor and ROR response element-LUC reporter gene. Reporter activity was induced using doxycycline and measured after 16hr incubation. Luminescence was read using Viewlux (PerkinElmer), where a decrease in reporter activity would show a decrease in luminescence. The cytotoxicity of the compounds against ROR response-Luc reporter gene cell line was quantified by measuring the intracellular ATP content.
1,000 cells in 4 uL/well were dispensed into white wall/solid bottom 1536-well plates using a Multidrop Combi (Thermo Scientific) dispenser. Following incubation at 37 C and 5% CO2 for 5 hr, 23 nL compound or DMSO vehicle were transferred by a pin tool, then the plates were treated with 1 ul doxycycline to induce reporter gene activity. After 16 hr incubation at 37 C and 5% CO2, 5 uL/well of CellTiter-Glo reagent (Promega) was then added to each plate using a Flying Reagent Dispenser and incubated at room temperature for 30 min. The luminescence intensity was quantified on a ViewLux plate reader (PerkinElmer).
On the % scale 0 is the no-effect control and ±100 the full control effect; potency means the concentration at half of the fitted maximal effect.

Point of comparison: `C#C[C@]1(O)CC[C@H]2[C@@H]3CCc4cc(O)ccc4[C@H]3CC[C@@]21C`, “activity change, negative = cytotoxicity” value -10.2%. Against it:
- O=C(O)c1cc(O)c(O)c(O)c1 — higher, 5.66%
- CN1CCC[C@H]1c1cccnc1 — higher, -0.523%
- NCCO — higher, 14%
- O=C(O)/C=C\C(=O)O — lower, -11.3%
- c1ccc2sc(SSc3nc4ccccc4s3)nc2c1 — higher, 12.2%
- Nc1ccc(O)c(C(=O)O)c1 — higher, 2.33%
- S=c1[nH]c2ccccc2s1 — higher, -1.05%
- Nc1nc2ccc([N+](=O)[O-])cc2s1 — lower, -12.8%
- COc1cc(CNC(=O)CCCC/C=C/C(C)C)ccc1O — higher, 0.515%
- Nc1ccc([N+](=O)[O-])cc1O — higher, 4.66%
- CCCCCCCCCCCCCCCCCC(=O)O — higher, 2.13%
- CN(C)c1ccc(N=NS(=O)(=O)O)cc1 — higher, -6.8%
- CN(C)CCC(c1ccc(Cl)cc1)c1ccccn1 (stereo not drawn) — higher, 4.16%
- Nc1ccc(O)c([N+](=O)[O-])c1 — higher, -8.24%

With `N=C1N=C(N)c2cc3ccccc3cc21` the Potency was 42.2 µM (active).
In the case of `CCCOC(=O)c1ccc(O)cc1`, the Potency was “inactive”.
In the case of `CN(C)c1ccc(C(=C2C=CC(=[N+](C)C)C=C2)c2ccccc2)cc1`, the Potency was 2.37 µM (active).
